# Source: PubChem BioAssay (several laboratories)
# Shown are actives, neighbours in structure and some others; about 2.4% of the full set was active somewhere.
# Arbovirus anti: antivirals against arbovirus infection, primary screen, cell-based, full library, 10K replicate subset | arbovirus infection cell-based antiviral screen | inhibition, % at 10 µM | 0.37% of 200,000 active; in the data active = inhibition above about 30%
# p97 inhibitor: inhibitors of human p97 ATPase, primary screen, biochemical; Transitional endoplasmic reticulum ATPase (Homo sapiens), P55072; AID 1481, 2009; 0.42% of 220,000 active; recombinant p97 ATPase, Kinase-Glo ATP luminescence, 3 h; inhibition, % at 8 µM; in the data active = inhibition above about 15%
# PGE2 EP2 inh: human EP2 receptor antagonists, primary screen, TR-FRET cAMP, C6 glioma cells. Prostaglandin E2 receptor EP2 subtype (Homo sapiens), P43116. C6 glioma cells expressing human EP2; cells stimulated with saturating PGE2. inhibition, % at 25 µM. 0.52% of 260,000 active. AID 1422, 2008;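 active = percent inhibition above 40 after rounding to a whole number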;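 also: rat C6 glioma host cells with rolipram phosphodiesterase inhibitor present; the protocol text gives 20 µM as final concentration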
# Target sequence (P43116 whole entry, looked up): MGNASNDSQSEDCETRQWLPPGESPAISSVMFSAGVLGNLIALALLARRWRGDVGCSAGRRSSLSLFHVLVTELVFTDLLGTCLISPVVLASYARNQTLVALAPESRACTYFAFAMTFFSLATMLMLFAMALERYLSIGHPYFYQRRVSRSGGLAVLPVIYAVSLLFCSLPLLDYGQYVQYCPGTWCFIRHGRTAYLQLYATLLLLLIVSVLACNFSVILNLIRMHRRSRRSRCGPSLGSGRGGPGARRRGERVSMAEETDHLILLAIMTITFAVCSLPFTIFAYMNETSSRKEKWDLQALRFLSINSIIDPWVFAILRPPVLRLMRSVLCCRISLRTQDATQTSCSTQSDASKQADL
# Hck Nef HTS: inhibitors of Nef-activated human Hck kinase, primary screen, biochemical, Z-Lyte FRET, 384-well, Hck-YEEI. Tyrosine-protein kinase HCK (Homo sapiens), P08631. Recombinant Hck-YEEI plus Nef, Z-Lyte FRET kinase assay. inhibition, % at 20 µM. 0.68% of 220,000 active;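 active = Hck-Nef kinase inhibition above about 50%, limit read from the data; inactive = inhibition below that limit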
# EP2 modulator: EP2 receptor modulators, cAMP readout, primary screen, cell-based, HTRF cAMP, PGE2 stimulation. induction, % at 25 µM. Prostaglandin E2 receptor EP2 subtype (Homo sapiens), P43116. EP2-expressing cells, cAMP HTRF FRET, PGE2 co-stimulation. AID 940, 2007. 0.83% of 260,000 active;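 active = compounds whose cAMP rise, as percent of the full-agonist control response, exceeds 60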;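 also: rat C6 glioma line stably carrying human EP2 under a CMV promoter; the protocol text gives 20 µM as final concentration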
# A number is an active result; n = inactive; x = no result given; ! = a repeat was not active.
SMILES,Arbovirus anti,p97 inhibitor,PGE2 EP2 inh,Hck Nef HTS,EP2 modulator
Cc1occc1-c1nnc(SCC(=O)N2CCN(c3ccccc3F)CC2)n1C,n,n,n,n,75.3!
COCCn1c(SC(C)C)nc2c1c(=O)[nH]c(=O)n2C,x,x,n,x,n
Clc1ccc(-c2noc(CN3CCN(c4ccccc4)CC3)n2)cc1,n,n,n,n,n
CCOc1ccc2[nH]c(=O)c(CN(Cc3cccs3)C(CC)c3nnnn3C(C)(C)CC)cc2c1 (stereo unspecified),n,n,n,n,n
CSc1nc(-c2ccccc2)c2cc(Cl)ccc2n1,n,n,n,n,62
c1ccc2nc(N3CCCC3)c(N3CCCC3)nc2c1,n,n,n,n,68!
COC(=O)Cc1c(C)c2ccc(OCC(C)=O)c(C)c2oc1=O,n,n,n,n,n
COc1ccc(-c2n[nH]c(C)c2-c2cnn(-c3ccccc3)c2)c(O)c1,38,n,n,n,n
CN1[C@@H](C(=O)NCC23CC4CC(CC(C4)C2)C3)C[C@@H](c2ccc(F)cc2)NS1(=O)=O,x,x,x,x,n
COc1ccc(C(=O)NC(=S)Nc2sc3c(c2C#N)CCCC3)cc1,x,x,n,x,n
CC(C)C(=O)NCCc1c[nH]c2ccccc12,n,n,n,n,n
COc1cccc(NC(=O)C2(C)Cc3ccccc3C(=O)O2)c1 (stereo unspecified),x,x,n,x,n
COc1cc2ncc(C(=O)c3ccccc3)c(N3CCN(Cc4ccccc4)CC3)c2cc1OC,x,n,n,n,86
CCN(CC)c1ccc(NC(=O)c2c(OC)cccc2OC)c(C)c1,37.9,n,n,n,n
C[C@H]1CCC/C=C\[C@@H]2C[C@H](OC(=O)CN(C)C)C[C@H]2[C@@H](O)/C=C\C(=O)O1,x,x,46,x,n
O=C(Nc1ccncc1)c1ccc2c(c1)C(=O)N(C1CCCCC1)C2=O,n,n,46,n,n
CCc1ccccc1NC(=O)CSc1nc2c(c(=O)n(C)c(=O)n2C)n1CC,x,x,n,x,n
C=CCc1cccc(/C=N/c2ncn[nH]2)c1O,n,n,n,n,n
CC1(C)Cc2c(sc(NC(=O)c3ccccc3)c2C(=O)O)CO1,n,n,n,n,n
CCCOc1ccc(C2C(C(=O)OC)=CN(CCOC)C=C2C(=O)OC)cc1,n,n,n,55.5,n
Nc1ncnc2c1nc(Br)n2C1OC2COP(=O)(O)O[C@@H]2C1O (stereo partly specified),x,x,n,x,93
CCOC(=O)c1ccc(NC(=S)N2CCSC2c2c(F)cc(F)cc2F)cc1 (stereo unspecified),41,n,n,n,n
CCOc1ccc(-n2nc3c(=O)[nH]nc(C)c3c2C)cc1,n,n,n,n,n
COc1ccc(C)cc1N(C(=O)Cc1cccs1)C(C(=O)NC1CCCC1)c1ccc(C)o1 (stereo unspecified),x,x,n,x,75
Cc1nc2ccccc2nc1N1CCCCC1,n,n,n,n,n
SMILES,Arbovirus anti,p97 inhibitor,PGE2 EP2 inh,Hck Nef HTS,EP2 modulator
N#CC(C#N)=Cc1cc2ccccc2nc1N1CCCCC1,32,n,n,n,n
Oc1cccc2ccc(SSc3ccc4cccc(O)c4n3)nc12,x,x,106,x,n
CC1=NN(C(=O)CSCc2ccccc2)C(O)(C(F)(F)F)C1 (stereo unspecified),x,x,n,x,n
CC1=NN2C(=N)/C(=C\c3ccc(SCc4ccccc4)o3)C(=O)N=C2S1,35,n,n,n,n
Cc1ccc(C)c2[nH]c(=O)c(C(c3nnnn3C3CCCC3)N3CCCc4ccccc43)cc12 (stereo unspecified),x,x,n,x,n
CCC(CC)c1nnc(NC(=O)c2ccc(F)cc2)s1,x,x,n,x,n
Cc1nn(C)c(C)c1-c1cc(C(=O)NCCCc2ccc(F)cc2)[nH]n1,x,x,n,x,n
Cc1cc(C)c(C(=O)/C=C/c2ccc(C(C)C)cc2)c(=O)[nH]1,n,n,83,n,n
O=C(Nc1cc(Cl)ccc1O)c1cc(-c2ccccc2)on1,x,x,n,x,n
Cc1oc(-c2ccc(Cl)cc2)cc1-c1nn2c(-c3ccoc3C)nnc2s1,n,n,n,58.7,n
COc1ccccc1NC(=O)CSc1nnc(-c2cccc(O)c2)o1,x,x,n,x,n
CC(=O)O[C@H]1CC[C@@]2(C)C(=CC[C@@H]3[C@H]4CC[C@@H]([C@H](C)C(=O)O)[C@]4(C)CC[C@H]32)C1,x,x,n,x,n
Cn1c(C(=O)N(Cc2ccccc2)Cc2cccs2)cc2sccc21,n,n,n,n,65!
COc1ccc([C@@H]2CN(C(=O)c3n[nH]c4c3CCCC4)C[C@H]2C(=O)O)cc1,x,x,x,x,n
Cc1occc1-c1nnc(SCC(=O)N2CCCCC2)n1Cc1ccccc1,x,x,n,x,n
Cc1csc(NC(=O)CSc2ncnc3sc4c(c23)CCCC4)n1,x,x,n,x,n
NC[C@H](O)c1ccc(O)c(O)c1,x,x,n,x,71.8
CC(C)COc1ccc(C(=O)Nc2sc3c(c2C(=O)O)CC(C)(C)OC3)cc1,61,n,n,n,n
COc1ccc(Cl)cc1NC(=O)CSc1nnc(-c2ccccc2Br)n1C,x,x,n,x,n
Cc1ccc(S(=O)(=O)N2CCN(Cc3ccccc3C(F)(F)F)CC2)cc1,n,n,n,n,n
O=C(O)c1nn2c(C(F)(F)F)cc(C3CC3)nc2c1Cl,x,x,n,x,n
CC(=O)c1cc2cc(O)ccc2o1,n,n,n,73.3,n
O=C1N=c2ccc(Br)cc2=C1c1sc(=S)n(NC(=O)c2ccccc2)c1O,x,x,n,x,n
Cc1cccc(N(CC(=O)NCc2ccc3c(c2)OCO3)S(C)(=O)=O)c1,x,x,n,x,n
CCOC(=O)CSc1nc2c(C)cccc2cc1CC,x,x,n,x,73
O=C1c2ccccc2C(=Nc2ccccc2)C1c1cccc(Br)c1 (stereo unspecified),n,n,n,n,n
COc1ccc(N(C(=O)c2ccco2)C(C(=O)NC2CCCCC2)c2ccccc2)cc1 (stereo unspecified),n,n,n,n,61.5!
CCc1nc(SCc2ccc(F)cc2)[nH]c(=O)c1C#N,40.4,n,n,n,n
CCc1cc2cc3c(cc2nc1SCC(=O)Nc1nc2c(s1)CCCC2)OCO3,x,x,n,x,77
